MITF TRPM1 inh = inhibitors of MITF-driven TRPM1 promoter in melanoma cells | SK-MEL-5 TRPM1 promoter luciferase, 24 h | inhibition, % at 12.5 µM | actives 0.83% (n = 330,000) | AID 488899;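 active = mean inhibition across replicates of 60% or more, whatever share of single replicates reaches that level; inconclusive = some that reach 60%, reason not given; inactive = mean inhibition across replicates below 60%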
LGR2 antag = Drosophila LGR2 receptor signaling inhibition | inhibition, % at 9.99 µM | actives 0.35% (n = 380,000) | AID 720647 | HEK293 LGR2, CRE-luciferase, bursicon-stimulated, 4 h;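 active = drop in luminescence signal, shown as inhibition above about 50% in the replicate tests, limit read from the data, passing the limit was not always enough; inconclusive = probably only some replicates passing the limit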;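 note: agonist challenge used bursicon conditioned medium at about half maximal strength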
EWS-Fli inh = EWS/Fli transcriptional activity inhibition; A673 NR0B1-luciferase reporter, viability-normalised; inhibition, % at 12.6 µM; actives 0.67% (n = 350,000);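 active = mean inhibition of at least 50% after viability correction, with every replicate also passing that limit; inconclusive = mean reaches 50% but only one of two replicates passes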;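 note: firefly luciferase signal divided by Alamar Blue viability fluorescence both relative to DMSO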
PAX8 reporter = lowers PAX8-driven luciferase in RMG-I cells; inhibition, % at 12.6 µM; actives 1.2% (n = 360,000); RMG-I TPO-luciferase reporter, SteadyGlo, 24 h; AID 652154;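 active = mean replicate inhibition at least 60% with every replicate also reaching 60%; inconclusive = only one of the two criteria is met; inactive = mean below 60% and not all replicates reaching 60%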;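 note: luciferase light reporting Pax8 driven TPO promoter activity; plate controls were median of neutral control wells for no effect and mitoxantrone controls for full effect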
LMP1 NFkB inh = inhibitors of Epstein-Barr LMP1-induced NF-kappaB reporter; LMP1-induced NF-kappaB luciferase reporter cells, luminescence; inhibition, % at 12.5 µM; actives 0.69% (n = 350,000); in the data active = inhibition above about 41%; inconclusive = no clear call, values can overlap the other calls;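 note: 0% = neutral control wells and 100% = reference inhibitor control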
Shn3 3UTR inh = inhibitors of Schnurri-3 3'UTR reporter in osteoblasts. Clone20 osteoblast Shn3 3'UTR firefly luciferase, 24 h. inhibition, % at 12.5 µM. actives 0.52% (n = 360,000). AID 588674;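 active = mean inhibition of at least 75% with every replicate also reaching 75%; inconclusive = mean inhibition at least 75% but some replicate below; inactive = mean inhibition below 75%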;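 note: 0% = median of neutral control wells and 100% = pilot-screen positive control compound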
* hit, by the source's call; ? = inconclusive; / = no result given. Hits are enriched below; roughly 2.2% of the tested compounds scored in any of these assays.

SMILES | MITF TRPM1 inh | LGR2 antag | EWS-Fli inh | PAX8 reporter | LMP1 NFkB inh | Shn3 3UTR inh
CCn1nnc2cc(C(=O)Nc3cc(Cl)ccc3C)ccc21 | 2 | -12 | -12 | -2 | 5 | 88*
Cc1c(C(=O)N(Cc2cccc(Br)c2)C2CCS(=O)(=O)C2)oc2ccccc12 (stereo unspecified) | 28 | 16 | 10 | 0 | -10 | 86*
Cn1c(-c2ccccc2)c(C(=O)CCl)c2ccccc21 | 92* | / | -10 | 44 | 8 | 60
C[C@@H]1CCCCO[C@@H](CN(C)Cc2ccc(Cl)c(Cl)c2)[C@H](C)CN([C@H](C)CO)C(=O)c2cc(NS(=O)(=O)c3ccc(Cl)cc3)ccc2O1 | / | 6 | 25 | 102* | / | /
COc1ccc(-n2nc3c(N4CCC(C(=O)NC5CCCCC5)CC4)nnc(C)c3c2C)cc1 | 51 | / | / | / | 1 | -4
COc1cc(/C=N\NC(=O)c2ccc(-c3ccccc3)cc2)cc(OC)c1OC(C)=O | -27 | -30 | / | 100* | / | -10
CN(C)CCCNS(=O)(=O)c1ccc(N2CCN(Cc3ccc4c(c3)OCO4)CC2)c([N+](=O)[O-])c1 | -4 | 5 | 52* | 5 | 0 | 81
CC(=O)OCC1OC(Nc2cccc(C)c2)C(OC(C)=O)C(OC(C)=O)C1OC(C)=O (stereo unspecified) | 13 | 3 | / | -6 | 53* | -15
CCOC(=O)N1CCC(Nc2c(-c3ccc(C)c(C)c3)c(=O)c2=O)CC1 | -5 | / | / | 16 | 53* | -4
CCCCCCN1C=CC(=C2C(=O)c3ccccc3C2=O)C=C1 | 80* | 94* | 79* | 67* | 53* | 68
O=C1CCC(=O)N1CC1CC2CCC1C2 (stereo unspecified) | -3 | 12 | 63* | -1 | 0 | -9
Cc1cc(Nc2ccccc2Cl)nc(-c2ccccc2O)n1 | 17 | -20 | 10 | -10 | 9 | 1
O=c1cccccc1NCc1ccccc1 | -23 | -18 | / | -24 | -7 | -39
Cc1noc(C)c1S(=O)(=O)Nc1ccc2c(c1)C(=O)N([C@@H](C)CO)C[C@@H](C)[C@H](CN(C)C(=O)Nc1ccc(F)cc1)OCCCC[C@H](C)O2 | / | -2 | -10 | -11 | / | /
COC(=O)N(C)c1nc2ccccc2s1 | -35 | -21 | / | / | -5 | -57
CO[C@H]1CN(C)C(=O)c2ccc(NC(=O)C3CC3)cc2OC[C@H](C)N(C(=O)c2ccncc2)C[C@H]1C | / | 1 | -2 | 4 | / | /
COc1ccc(CN(C)C[C@H]2OCCCC[C@@H](C)Oc3ccc(NS(=O)(=O)c4ccc(C)cc4)cc3C(=O)N([C@H](C)CO)C[C@@H]2C)cc1 | / | 6 | -8 | -2 | / | /
CCCNC(=O)C[C@H]1C[C@H]2c3cc(N(C)C)ccc3O[C@H]2[C@@H](CO)O1 | / | 7 | 2 | / | / | /
Cc1ccc(-c2csc(=Nc3cccnc3)n2CCCn2ccnc2)cc1C | 3 | / | -4 | -7 | 47* | 77
O=C(/C=C/c1ccco1)Nc1nc(-c2ccccn2)cs1 | 0 | 22 | -3 | -54 | -1 | -24
O=C(NN=Cc1ccco1)C(=O)Nc1cccc(C(F)(F)F)c1 | / | -14 | -6 | -5 | / | /
CCOc1c(Br)cc(CNc2ccc3c(c2)OCCO3)cc1OC | 56 | / | / | / | 19 | 63
CCOc1ccc(-n2c(-c3ccc(Cl)cc3)c[n+]3c2SCC3)cc1 | 58 | 6 | 23 | 86* | 9 | 68
CCN(CC)CCNC(=O)c1ccc(NC(=O)c2cn(-c3ccccc3)nc2-c2cccs2)cc1 | 76* | / | 58* | -13 | -8 | -17
C#CCOCCOCCOCCNc1nc(N2CCN(C(=O)CCCCCCCCCCNC(=O)Cn3cc(C[C@@H](C)O)nn3)CC2)nc(N2CCN(C(=O)CCCCCCCCCCNC(=O)[C@H](CCCCN)n3cc(C[C@@H](C)CC)nn3)CC2)n1 | 83* | / | / | / | 6 | 84
SMILES | MITF TRPM1 inh | LGR2 antag | EWS-Fli inh | PAX8 reporter | LMP1 NFkB inh | Shn3 3UTR inh
C/C=C/c1ccc2c(c1)O[C@H](CN(C)C(=O)Nc1cc(F)ccc1F)[C@@H](C)CN([C@H](C)CO)S2(=O)=O | / | 4 | 24 | / | / | /
C[C@@H]1CCCCO[C@@H](CN(C)C(=O)Nc2ccccc2)[C@@H](C)CN([C@@H](C)CO)C(=O)c2cc(NS(=O)(=O)c3ccc(F)cc3)ccc2O1 | / | -7 | / | 7 | / | /
CCOC(=O)c1c(C)[nH]c(C2=NNC(=NC3CC3)SC2)c1C | 56 | / | / | / | 50* | 27
COc1ccc(CN(C)C[C@@H]2OCCCC[C@@H](C)Oc3ccc(NC(=O)Nc4cccc5ccccc45)cc3C(=O)N([C@H](C)CO)C[C@H]2C)cc1 | / | / | 67* | 42 | / | /
Cc1ccc2c(c1)c1c3n2CCCNC3CCC1 (stereo unspecified) | -11 | / | / | -73 | -33 | -9
Cc1ccc(NC(=O)c2cc(S(=O)(=O)NCCC3=CCCCC3)ccc2F)cc1F | 15 | -17 | / | 9 | 7 | 92*
Oc1c(CN2CCCCC2)ccc2cccnc12 | 77* | -14 | -2 | 54 | 18 | 84
C[C@H]1CN([C@@H](C)CO)C(=O)c2cc(-c3cncnc3)cnc2O[C@@H]1CN(C)C(=O)Cc1cccnc1 | / | -53 | -5 | / | / | /
CC(=O)c1ccccc1OCC(=O)Nc1cccc(S(=O)(=O)N2CCCC2)c1 | -24 | 1 | -16 | -7 | 46* | 8
O=C(NCC1CCCO1)C(c1ccncc1)N(Cc1cccs1)C(=O)Cn1nnc(-c2ccc(F)cc2)n1 (stereo unspecified) | 9 | / | 16 | 24 | 0 | -31
O=C(/C=C/c1cccc([N+](=O)[O-])c1)NCCSCc1c(Cl)cccc1Cl | 6 | -9 | -5 | 1 | 4 | 0
CC=Cc1ccc2n(c1=O)C[C@H]1[C@H](CO)[C@@H](C(=O)NCC)[C@@H]2N1Cc1nccs1 (mixture of isomers) | / | 3 | 20 | -7 | / | /
C[C@H](CO)N1C[C@H](C)[C@@H](CN(C)Cc2ccc(Cl)c(Cl)c2)Oc2ccc(NC(=O)CCCCCC(=O)Nc3ccccc3N)cc2CC1=O | / | -1 | ? | 29 | / | /
O=S(=O)(C/C(=C/CO)S(=O)(=O)c1ccccc1)c1ccccc1 | 78* | / | / | / | 93* | 94*
CCC(NC(=O)Nn1cnnc1)(C(F)(F)F)C(F)(F)F | 2 | / | / | -4 | 66* | 15
Cc1cnc(NC(=O)c2nn(C)cc2[N+](=O)[O-])s1 | ? | 30 | 16 | 40 | 5 | 19
C[C@@H]1CN([C@@H](C)CO)C(=O)c2cc(NC(=O)Nc3ccc(F)cc3)ccc2O[C@@H](C)CCCCO[C@H]1CN(C)S(=O)(=O)c1cn(C)cn1 | / | -5 | 0 | -4 | / | /
CCN(CC)CCNC(=O)c1ccc(NC(=O)c2cc(-c3ccco3)nc3ccccc23)cc1 | 70* | 7 | / | -19 | -15 | 21
CCN1C(=O)[C@@H]2[C@@H](c3ccc(-c4ccc(Cl)c(Cl)c4)cc3)N3CCC[C@@]3(C(=O)OC)[C@@H]2C1=O | 20 | 4 | 19 | 13 | 75* | 31

Screens from PubChem.
